# About 2,000 (36%) of roughly 5,500 compounds were called active. Inconclusive results (about 18%) are left out. This is one part of the list. Unmarked numbers belong to inactive results. Rule as the data show it: active = normalized growth mostly below about 0.91 (no sharp cut-off); inconclusive = no clear call, values can overlap the other calls; inactive = mostly above about 0.92.
# Test: chemical genetic growth profiling, strain panel (AID 1159580);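 also: tested at 20 µM; growth read once vehicle control cultures reached saturation at 30 °C; 1 = growth at the plate median or of vehicle wells; lower values mean less growth of the strain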
# Details: S. cerevisiae deletion strains, growth OD
# [1] = locus YAL040C, strain CLN3, hits give low values
# [2] = locus YCL061C, strain MRC1 (second series), hits give low values
# [3] = locus YDR150W, strain NUM1, hits give low values
# [4] = locus YDR363W, strain ESC2, hits give low values
# [5] = locus YER002W, strain NOP16, hits give low values
# [6] = locus YNL175C, strain NOP13, hits give low values
# [7] = locus YNL197C, strain WHI3, hits give low values
# [8] = locus YNL224C, strain SQS1, hits give low values
# [9] = locus YOR083W, strain WHI5 (second series), hits give low values
smiles,measurement,setting,value
S=c1[nH]nc(Nc2ccc(I)cc2)s1,normalized growth,"locus YAR019C, strain CDC15, hits give low values",0.839 (active)
same,normalized growth,"locus YBL105C, strain PKC1, hits give low values",0.874 (active)
same,normalized growth,"locus YBR135W, strain CKS1, hits give low values",0.881 (active)
same,normalized growth,"locus YBR136W, strain MEC1, hits give low values",0.871 (active)
same,normalized growth,"locus YBR160W, strain CDC28, hits give low values",0.885 (active)
same,normalized growth,"locus YDL017W, strain CDC7, hits give low values",0.873 (active)
same,normalized growth,"locus YDL028C, strain MPS1, hits give low values",0.873 (active)
same,normalized growth,"locus YDL101C, strain DUN1, hits give low values",0.917
same,normalized growth,"locus YDL108W, strain KIN28, hits give low values",0.868 (active)
same,normalized growth,"locus YDL132W, strain cdc53, hits give low values",0.904
same,normalized growth,"locus YDL214C, strain PRR2, hits give low values",0.722
same,normalized growth,"locus YDR052C, strain DBF4, hits give low values",0.874 (active)
same,normalized growth,"locus YDR054C, strain cdc34, hits give low values",0.912
same,normalized growth,"locus YDR226W, strain ADK1, hits give low values",0.878 (active)
same,normalized growth,"locus YDR477W, strain SNF1, hits give low values",0.644 (active)
same,normalized growth,"locus YER123W, strain YCK3, hits give low values",0.504 (active)
same,normalized growth,"locus YER133W, strain GLC7, hits give low values",0.607 (active)
same,normalized growth,"locus YFL009W, strain cdc4, hits give low values",0.845 (active)
same,normalized growth,"locus YFL029C, strain CAK1, hits give low values",0.814 (active)
same,normalized growth,"locus YFR003C, strain YPI1, hits give low values",0.869 (active)
same,normalized growth,"locus YFR019W, strain FAB1, hits give low values",0.813
same,normalized growth,"locus YFR028C, strain CDC14, hits give low values",0.871 (active)
same,normalized growth,"locus YGR040W, strain KSS1, hits give low values",0.658 (active)
same,normalized growth,"locus YGR052W, strain FMP48, hits give low values",0.744
same,normalized growth,"locus YGR092W, strain DBF2, hits give low values",0.326 (active)
same,normalized growth,"locus YHR030C, strain SLT2, hits give low values",0.279 (active)
same,normalized growth,"locus YHR079C, strain IRE1, hits give low values",0.362 (active)
same,normalized growth,"locus YHR082C, strain KSP1, hits give low values",0.653
same,normalized growth,"locus YHR205W, strain SCH9, hits give low values",0.821
same,normalized growth,"locus YIL147C, strain SLN1, hits give low values",0.866 (active)
same,normalized growth,"locus YJL095W, strain BCK1, hits give low values",0.396 (active)
same,normalized growth,"locus YJL128C, strain PBS2, hits give low values",0.882
same,normalized growth,"locus YJL157C, strain FAR1, hits give low values",0.699 (active)
same,normalized growth,"locus YJR016C, strain ILV3, hits give low values",0.85 (active)
same,normalized growth,"locus YJR066W, strain TOR1 (second series), hits give low values",0.14 (active)
same,normalized growth,"locus YJR066W, strain TOR1, hits give low values",0.462 (active)
same,normalized growth,"locus YKL048C, strain ELM1, hits give low values",0.857
same,normalized growth,"locus YKL067W, strain YNK1, hits give low values",0.746
same,normalized growth,"locus YKL101W, strain HSL1, hits give low values",0.77
same,normalized growth,"locus YKL193C, strain SDS22, hits give low values",0.849 (active)
same,normalized growth,"locus YKL203C, strain TOR2, hits give low values",0.648 (active)
same,normalized growth,"locus YLR113W, strain HOG1, hits give low values",0.51 (active)
same,normalized growth,"locus YLR133W, strain CKI1, hits give low values",0.745
same,normalized growth,"locus YLR403W, strain SFP1, hits give low values",0.566 (active)
same,normalized growth,"locus YML070W, strain DAK1, hits give low values",0.676 (active)
same,normalized growth,"locus YMR001C, strain CDC5, hits give low values",0.85 (active)
same,normalized growth,"locus YMR205C, strain PFK2 (second series), hits give low values",0.743 (active)
same,normalized growth,"locus YMR277W, strain FCP1, hits give low values",0.863 (active)
same,normalized growth,"locus YNL006W, strain LST8, hits give low values",0.87 (active)
same,normalized growth,"locus YNL020C, strain ARK1, hits give low values",0.71 (active)
same,normalized growth,"locus YNL161W, strain CBK1, hits give low values",0.87 (active)
same,normalized growth,"locus YNL183C, strain NPR1, hits give low values",0.516 (active)
same,normalized growth,"locus YNL207W, strain RIO2, hits give low values",0.818 (active)
same,normalized growth,"locus YNL222W, strain SSU72, hits give low values",0.864 (active)
same,normalized growth,"locus YNL307C, strain MCK1 (second series), hits give low values",0.701
same,normalized growth,"locus YOL078W, strain AVO1, hits give low values",0.847 (active)
same,normalized growth,"locus YOL136C, strain PFK27, hits give low values",0.651 (active)
same,normalized growth,"locus YOR061W, strain CKA2, hits give low values",0.755
same,normalized growth,"locus YOR119C, strain RIO1, hits give low values",0.61 (active)
same,normalized growth,"locus YOR231W, strain MKK1, hits give low values",0.447 (active)
same,normalized growth,"locus YOR329C, strain SCD5, hits give low values",0.847 (active)
same,normalized growth,"locus YPL031C, strain PHO85, hits give low values",0.495 (active)
same,normalized growth,"locus YPL153C, strain RAD53, hits give low values",0.512 (active)
same,normalized growth,"locus YPL204W, strain HRR25, hits give low values",0.486 (active)
same,normalized growth,"locus YPL209C, strain IPL1, hits give low values",0.85 (active)
same,normalized growth,"locus YPL256C, strain CLN2, hits give low values",0.438 (active)
same,normalized growth,"locus YPR025C, strain CCL1, hits give low values",0.863 (active)
same,normalized growth,"locus YPR106W, strain ISR1, hits give low values",0.894
same,normalized growth,"locus YPR111W, strain DBF20, hits give low values",0.911
same,normalized growth,"strain NNK1, hits give low values",0.893
same,normalized growth,"strain TSCII, hits give low values",0.838 (active)
Oc1cc2c(cc1O)CN(C(=S)NCCc1ccc(Cl)cc1)CCC2,normalized growth,"locus YAL013W, strain DEP1, hits give low values",0.609 (active)
same,normalized growth,[1],1.09
same,normalized growth,[2],0.683 (active)
same,normalized growth,[3],0.656 (active)
same,normalized growth,[4],0.879
same,normalized growth,[5],1
same,normalized growth,"locus YGR078C, strain PAC10, hits give low values",0.995
same,normalized growth,"locus YGR229C, strain SMI1, hits give low values",0.128 (active)
same,normalized growth,"locus YJR075W, strain HOC1, hits give low values",0.718 (active)
same,normalized growth,"locus YMR263W, strain SAP30, hits give low values",0.994
same,normalized growth,"locus YNL128W, strain TEP1, hits give low values",0.975
same,normalized growth,[6],1
same,normalized growth,[7],0.98
same,normalized growth,[8],0.997
same,normalized growth,"locus YNL322C, strain KRE1, hits give low values",0.992
same,normalized growth,[9],0.897
O=C(O)C1CCNCC1,normalized growth,[1],1
same,normalized growth,[2],0.998
same,normalized growth,[3],1
same,normalized growth,[4],0.964
same,normalized growth,[5],0.995
same,normalized growth,"locus YNL153C, strain GIM3, hits give low values",1.01
same,normalized growth,[6],0.992
same,normalized growth,[7],0.992
same,normalized growth,[8],0.997
same,normalized growth,[9],1.01
same,normalized growth,"locus YPL055C, strain LGE1, hits give low values",1.01
